Screening results: PubChem, Broad Institute
CASP6 VEID inh: blocks human caspase-6 cleavage activity | P55212 | purified caspase-6, Z-VEID-R110 cleavage fluorescence | inhibition, % at 12.5 µM | actives 0.53% (n = 350,000) | AID 686996;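 active = mean inhibition across replicates at least about 35%, with every replicate also reaching that limit, limit read from the data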;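 also: 0% = median of neutral control wells and 100% = no fluorescence left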
Mot1-301 SUMO: inhibitors of SUMOylation pathway: yeast Mot1-301 growth rescue | actives 1% (n = 320,000) | S. cerevisiae Mot1-301 growth rescue, ATP luminescence, 38.5C; percent above DMSO median, 100 means doubled | growth rescue, % at 18.8 µM;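 active = every valid replicate shows activation above 250% relative to neutral control wells; inactive = the rest, any valid replicate at or below 250%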;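 also: OY570 slx delta 5 strain wells were the positive control but not used for scaling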
NSD2 inh: inhibitors of human histone methyltransferase NSD2; NSD2 peptide methylation, AlphaScreen, 120 min; inhibition, % at 12.5 µM; actives 0.54% (n = 310,000); in the data active = inhibition above about 50%
ALR inh: human ALR oxidase inhibition via reduced H2O2; P55789; purified ALR, DTT oxidation, H2O2 HRP-luminol luminescence; inhibition, % (concentration not given with the values); actives 3.8% (n = 290,000); AID 485317;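 active = mean replicate inhibition above about 79%, with every replicate also reaching it, limit read from the data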
CDK5 p35 inh: inhibitors of human CDK5/p35 kinase; Q00535+Q15078; Recombinant CDK5/p35, ADP-Glo luminescence, 60 min; inhibition, % at 10 µM; actives 0.01% (n = 330,000); AID 488839;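 active = highest replicate inhibition of at least 50% and at least 75% of replicates reaching 50%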;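 also: plate controls were DMSO neutral control for no effect and GW8510 at 10 µM for full effect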
Glyco luc inh: blocks N-linked glycosylation in D54 reporter cells. reporter increase, % at 12.5 µM. D54 ERlucT glycosylation luciferase reporter, 24 h; percent of 100 nM tunicamycin response. actives 0.23% (n = 360,000);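 active = mean luciferase reporter signal, scaled so untreated is 0 and the glycosylation-blocking control 100, at or above a set limit in every replicate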;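 also: luciferase carries N-glycosylation sites so blocking glycosylation raises the light; 0% = median of neutral control wells and 100% = median of 100 nM tunicamycin wells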
Yeast Mot1 SUMO: inhibits SUMO pathway, affecting Mot1-301 yeast growth; shares compounds with Mot1-301 SUMO; S. cerevisiae Mot1-301 galactose growth, ATP luminescence, 24 h; -100 = growth of slx-deleted rescue strain; growth activity, percent, % at 42 µM; 2,300 tested, under 10 active;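 active = Signal drops as the depositor expects, and the fitted half-maximal dose is no more than ten times the top valid tested dose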;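 also: more negative values mean stronger growth rescue toward the control strain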
The depositor's hits bear a star; u = inconclusive; x = no result shown; + = active, no number. Only some compounds are listed: those with a hit (about 3.9% of all), similar ones and a draw of the others.

SMILES | CASP6 VEID inh | Mot1-301 SUMO | NSD2 inh | ALR inh | CDK5 p35 inh | Glyco luc inh | Yeast Mot1 SUMO
CC1=Nc2ccc(C)cc2N(Cc2ccccc2)C(=O)C1 | -1 | 629* | x | -9 | -1 | 3 | 0
O=C(NCC1CCCO1)C1CC(c2ccc(Cl)c(Cl)c2)=NO1 (configuration not stated) | x | 870* | 16 | -3 | -1 | 2 | 0
O=C1c2cccnc2C(=O)N1C1CCCCC1 | -3 | -1 | 0 | -3 | -1 | 0 | x
O=C(Cc1ccccc1)N[C@@H]1CC[C@H](CC(=O)N2CCOCC2)O[C@H]1CO | 0 | x | x | x | x | x | x
CCn1cnc2cc(NCc3ccc(OC)cc3)ccc21 | x | -20 | -3 | 1 | -1 | 1 | x
C[C@H]1CN([C@@H](C)CO)C(=O)c2cc(NC(=O)C3CC3)ccc2O[C@H]1CN(C)C(=O)Nc1ccc2c(c1)OCO2 | -1 | x | x | x | x | x | x
Cc1c(NC(=O)c2cc(-c3ccccc3O)on2)c(=O)n(-c2ccccc2)n1C | 0 | 441* | 1 | 4 | 0 | 1 | 0
COc1ccccc1N(CC(=O)NCC1CCCO1)C(=O)CCC(=O)Nc1cc(C)on1 (configuration not stated) | -2 | 752* | 1 | -2 | 0 | 3 | 0
COc1ccc2c(c1)OC[C@H]1[C@H]2N2C(=O)c3cc(F)ccc3NC(=O)[C@@]2(C)[C@H]1c1ccccc1 | 3 | + | x | 1 | -2 | 16 | 0
Cc1ccc(S(=O)(=O)Nc2ccc3c(c2)C(=O)N([C@H](C)CO)C[C@@H](C)[C@@H](CN(C)C(=O)CCC(F)(F)F)OCCCC[C@H](C)O3)cc1 | 12 | x | x | x | x | x | x
Cc1ccc(NC(=S)c2ccncc2)cc1 | 2 | 20 | -2 | 7 | 1 | 0 | x
CCC(=O)Nc1nc(CC(=O)Nc2ccccc2OC)cs1 | x | + | 1 | 3 | 1 | 0 | 0
CCCC#Cc1cnc2c(c1)C(=O)N([C@@H](C)CO)C[C@H](C)[C@H](CN(C)C(=O)Cc1cccnc1)O2 | 6 | x | x | x | x | x | x
C[C@@H]1CN([C@H](C)CO)C(=O)c2cc(NS(=O)(=O)c3ccc(Cl)cc3)ccc2O[C@@H]1CN(C)C(=O)Nc1ccccc1 | -3 | x | x | x | x | x | x
Nn1c(SCC(=O)Nc2ccc3c(c2)OCO3)nnc1C1CC1 | x | -4 | -1 | -18 | -3 | 1 | x
CCOc1ccc(NCC(=O)Nc2ccc(C)cc2C)cc1 | 1 | -11 | x | -4 | 1 | 1 | x
CCN(C(=O)Cn1c(=O)oc2ccccc21)c1cccc(C)c1 | -1 | 628* | -2 | -2 | 1 | -2 | 0
Nc1nc(CSc2nnnn2-c2ccc(Cl)cc2)nc(N2CCOCC2)n1 | x | 376* | 0 | 0 | 0 | 0 | 0
CCS(=O)(=O)Nc1ccc2c(c1)C(=O)N(C)[C@H]1CC[C@@H](CC(=O)Nc3ccccc3)O[C@@H]1CO2 | 0 | x | x | x | x | x | x
CN(C)CCNc1ccc2nnn3c4ccc(O)cc4c(=O)c1c23 | 3 | x | x | x | 1 | u | x
COc1ccc(NC(=O)CSc2nccc(C)n2)cc1 | x | + | 1 | 1 | -1 | 2 | 0
CO[C@H](CN(C)C(=O)Nc1ccc(C(F)(F)F)cc1)[C@@H](C)CN(Cc1ccccc1Cl)[C@H](C)CO | -3 | x | x | x | x | x | x
O=C(NCc1ccco1)C1CC(=O)N(c2ccc(Cl)cc2)C1 (configuration not stated) | 2 | 648* | -3 | -15 | 0 | 1 | -1
CCC(=O)N1C[C@H]2[C@@H](c3ccccc31)[C@H](CO)N2Cc1cc(F)ccc1F | -2 | x | x | x | x | x | x
O=C(c1ccc(Br)cc1)C(CN1CCOCC1)c1ccccc1 (configuration not stated) | 5 | 460* | 2 | 12 | 1 | -21 | -1
SMILES | CASP6 VEID inh | Mot1-301 SUMO | NSD2 inh | ALR inh | CDK5 p35 inh | Glyco luc inh | Yeast Mot1 SUMO
CCn1c(SCC(=O)N/N=C/c2cc(OC)c(OC)c(OC)c2)nc2ccccc21 | 1 | -13 | -2 | 4 | -1 | 2 | x
N#Cc1c(Cn2cncn2)nc(=O)n(-c2ccc(Cl)cc2)c1N | 3 | + | 1 | 0 | 3 | 0 | 0
CCc1cc2c(NCCO)ncnc2s1 | x | + | -4 | -3 | 0 | 0 | 0
C[C@H]1CN([C@@H](C)CO)C(=O)c2c(c3ccccc3n2C)-c2ccccc2CO[C@@H]1CN(C)C(=O)[C@H]1CCCN1C | 2 | x | x | x | x | x | x
N#Cc1cc([N+](=O)[O-])cnc1NCC(O)CO (configuration not stated) | x | 494* | -2 | -5 | -1 | -1 | 0
CC(=O)Nc1ccc2c(c1)C(=O)N(C)[C@H]1CC[C@H](CC(=O)NCc3ccc(Cl)cc3)O[C@@H]1CO2 | 3 | x | x | x | x | x | x
Cc1ccc(S(=O)(=O)Oc2ccc(/C=N/N=C3/NC(=O)C(CC(=O)O)S3)cc2)cc1 (configuration not stated) | 8 | x | -4 | x | 0 | 0 | x
OCCN(CCO)c1cc2c3ccccc3ccc2c2ccccc12 | 0 | x | 0 | x | -1 | 6 | x
COc1ccc(-c2sc(NC(C)=O)nc2-c2ccccc2)cc1 | x | -12 | -3 | -9 | x | 3 | x
C[C@@]12C(=O)Nc3ccc(Cl)cc3C(=O)N1[C@H]1c3cc(Br)ccc3OC[C@@H]1[C@@H]2c1ccccc1 | 1 | -16 | x | 0 | -1 | 17 | x
CC(=O)Nc1ccc(NC(=O)C(C)n2nc(C)c([N+](=O)[O-])c2C)cc1 (configuration not stated) | -1 | 1 | x | -13 | 3 | 2 | x
CCN1C(=O)c2cccc3c(S(=O)(=O)Nc4ccc(OC)cc4OC)ccc1c23 | x | 768* | -1 | -16 | 1 | 1 | 0
Cc1ccc(-c2csc(NC(=O)CSc3nc(C)cs3)n2)cc1 | -3 | 541* | 0 | u | 0 | 1 | 0
CN(C)S(=O)(=O)c1cccc(NC(=O)C(c2ccccc2)c2ccccc2)c1 | 1 | 404* | 1 | -1 | 0 | -2 | 0
CC(C)Oc1ccc(CSc2ncn[nH]2)cc1 | x | -7 | 5 | 1 | 1 | 0 | x
COc1ccc(NC(=O)c2ccccc2NC(=O)NC2CCCCC2)cc1 | x | 522* | 11 | -4 | 1 | 5 | 0
